Assay results from PubChem BioAssay AID602346 (Broad Institute, 2012).
The campaign covered roughly 340,000 compounds. About 1,200 (0.35%) were called active. For the sample, actives were picked, then their nearest neighbours and some compounds at random. A number with no mark means an inactive call. No stated cut-off is given here; in the data, active means inhibition above about 50% (passing the limit was not always enough); inconclusive means no clear call, values can overlap the other calls; inactive means below about 31%.

experiment: HIV Vif self-association inhibitors, primary screen, imaging, HEK293T, single point (AID 602346); conditions: HEK293T cells, Vif self-association by quenched fluorescence, 24 h, at 7.49 µM, active compounds read high

SMILES | inhibition
CN(C(=O)CN1CCN(c2cc(-c3ccc(OCc4ccccc4)cc3)ncn2)CC1)c1ccccc1 | -17.3%
COc1ccc(-c2ccc(Nc3ccc(S(=O)(=O)N4CCCC4)cc3)nn2)cc1OC | -7.98%
COc1cccc(-c2cnc3c(NC(C)=O)cc(-c4cccc(NC(C)=O)c4)cn23)c1 | -4.77%
CN(Cc1ccccc1)C(=O)CCC1CCN(C(=O)c2ccco2)CC1 | 132% (active)
CC(Oc1cccc(NC(=O)c2cccs2)c1)C(=O)c1ccccc1 (centres undefined) | 12.5%
CC(C)c1cc(N=O)cc(C(C)C)c1O | 3.46%
COc1ccc(CC(NC(C)=O)C(=O)NC2CCN(C(=O)Nc3ccc(C#N)cc3)CC2)cc1OC (centres undefined) | -4.35%
CC1(C(=O)Nc2cccc3cccnc23)CCN1C(=O)CCC1CCCC1 (centres undefined) | -1.65%
COCOCCn1cc(CN2CCS(=O)(=O)N(Cc3ccc(-c4ccccc4)cc3)C(CC(C)C)C2=O)nn1 (centres undefined) | 15.8%
Cc1ccccc1C1=NC(C(F)(F)F)(C(F)(F)F)c2c(n(-c3ccc(F)cc3)c(=O)[nH]c2=O)N1 | -7.19%
CC[C@]1(O)C[C@@H]2CN(CCc3c([nH]c4ccccc34)[C@@](C(=O)OC)(c3cc4c(cc3OC)N(C)[C@H]3[C@@](O)(C(=O)OC)[C@H](OC(C)=O)[C@]5(CC)C=CCN6CC[C@]43[C@@H]65)C2)C1 | 79.8% (active)
Cc1ccccc1OCCOc1ccc([N+](=O)[O-])cc1/C=N/n1cnnc1 | 69.4% (active)
NC(Cc1ccc(F)cc1)c1csc(Nc2nncc3ccccc23)n1 (centres undefined) | -17.9%
COc1cc(NC(=O)c2ccc(-c3csc(C)n3)cc2)c(OC)cc1Cl | 64% (active)
COc1ccc(NC(=O)C2Cc3c(-c4ccc5c(c4)OCO5)ccnc3O2)cn1 (centres undefined) | -5.58%
CN(C)c1cccc(NC(=O)c2ccc(-c3ccc(F)c(F)c3)c3ccoc23)c1 | 3.47%
OC[C@@H]1CN(Cc2ccncc2)C[C@H](n2cnc3c(N4CCN(c5ccccc5)CC4)ncnc32)O1 | -25.2%
CCOC(=O)c1cc(-c2sc(NC(=O)c3ccccc3)nc2C)n(Cc2ccccc2)n1 | -2.32%
NC(c1ccccc1)c1csc(NC(=O)Nc2cccc(C(F)(F)F)c2)n1 (centres undefined) | 4.85%
CN(C)CCCn1c(N)c(C#N)c2nc(C#N)c(C#N)nc21 | 52.6% (active)
O=S(=O)(Nc1cccc(-n2cnnn2)c1)c1cnc(Cl)c(Cl)c1 | -0.268%
CC1(Cc2cccc(C#N)c2)C(=O)Nc2ccc(-c3cccc(C(F)(F)F)c3)cc21 (centres undefined) | -26.8%
Cc1cc2nc(-c3ccc(Cl)cc3)c(Cc3cccc(F)c3)n2c(C)c1Br | 16.2%
COc1ccc(C(=O)N[C@H](C(=O)NCc2ccccc2)C(C)C)cc1 | 4.63%
CCc1nc2c(OCCC3CCCCC3)cccn2c1N(C)C(=O)c1ccco1 | 3.23%

SMILES | inhibition
CN(C)C(=O)CCc1ccc2c3c([nH]c2c1)[C@]1(C)[C@@H](C(=O)N2CCCCC2)C[C@H](CC(=O)NCCC2=CCCCC2)C(=O)N1CC3 | 71.8% (active)
COc1ccc(-c2cc(NC(C)=O)c3ncc(-c4cc(OC)c(OC)c(OC)c4)n3c2)cn1 | -2.19%
CC(=O)NC1CCN(CC(=O)Nc2nccs2)CC1 | 4.49%
O=C(NCc1cccnc1)Nc1ccccc1F | 20.3%
Cc1ccc(NC(=O)Cn2nnc(C(=O)NCc3ccco3)c2N)c(C)c1 | -2.06%
C=CCn1nc(C(=O)OCC)cc1-c1sc(NC(=O)c2ccccc2)nc1C | -3.36%
CCOC(=O)c1ccccc1NC(=O)COC(=O)C(Cc1c[nH]c2ccccc12)NC(C)=O (centres undefined) | 1.23%
COC(=O)c1ccc(NCc2cc(O)ccc2O)cc1 | 101% (active)
CC(C)(C)Oc1ncc(Br)c(OC(C)(C)C)n1 | 61.1% (active)
CC(C)c1cccc(-c2csc(C(O)c3ccccc3)n2)c1 (centres undefined) | -7.2%
Cc1cccc(C)c1Cn1c(C)c(C(=O)NCc2cccc(Cl)c2)sc1=O | -0.663%
Cc1ccc(S(=O)(=O)N2C[C@H]3n4c(=O)ccc(=O)n4C[C@H](OC(=O)NC4CCCC4)[C@@]3(O)C2)cc1 | -13.2%
CCOC(=O)C1CCCN(C(=O)c2ccc(C)c(F)c2)CC1 (centres undefined) | -7.05%
O=C(OC12CC3CC(CC(C3)C1)C2)c1ccc(NCc2cc(O)ccc2O)cc1 | 8.83%
COc1cccc(-c2cnc(OC(C)(C)C)nc2OC(C)(C)C)c1 | -0.006%
O=C1OCC2=C1C(c1ccc(Cl)cc1)c1cc3c(cc1O2)OCO3 (centres undefined) | -11.3%
CN(C)C(=O)c1cc(Br)ccc1Cl | 102% (active)
COc1ccc(C(=O)NCc2nnc(SCC(=O)Nc3cccc(OC)c3)o2)cc1 | 19%
COc1ccc(C2=NN(C(=O)c3cccnc3)C(c3ccccc3)C2)cc1 (centres undefined) | -3.05%
CCc1cc(-c2nnn(CCC3COCCO3)c2CC)ccc1-c1cn(Cc2ccc3ccccc3c2)nn1 (centres undefined) | -19.8%
CC(C)CC1C(=O)N(Cc2cn(Cc3ccco3)nn2)CCS(=O)(=O)N1Cc1ccc(-c2ccc(Cl)c(Cl)c2)cc1 (centres undefined) | 0.356%
COc1ccc(-c2ccc(C(=O)NCCN3CCOCC3)c3occc23)c(C)c1 | -8.68%
NCCCNC(=S)NCCCN(Cc1ccc(Cl)cc1)c1ccc(Br)cn1 | -10.7%
O=C(COC(=O)c1ccc(O)cc1)Nc1nccs1 | 2.05%
